Data as given in PubChem BioAssay AID1645855 (Buhrlage Lab, Dana-Farber Cancer Institute and Novartis …, 2021).
In all, about 47,000 compounds went through this assay and about 3,100 (6.6%) were called active. Cut-off read from the data, not from the text of the source: active = inhibition above about 30%; inactive = the rest. Many of the other results were omitted from the sample, so actives are more common in it than they were.

Each molecule was assayed against Ubiquitin carboxyl-terminal hydrolase 17-like protein 5 (Homo sapiens) (UniProt A8MUK1) (assay: blocks human USP17 ubiquitin-rhodamine cleavage (AID 1645855)). Settings: purified USP17, Ub-rhodamine cleavage fluorescence, 3 h; at 50 µM; active compounds read high.
Chain of Ubiquitin carboxyl-terminal hydrolase 17-like protein 5 (Homo sapiens) (A8MUK1 whole entry, looked up): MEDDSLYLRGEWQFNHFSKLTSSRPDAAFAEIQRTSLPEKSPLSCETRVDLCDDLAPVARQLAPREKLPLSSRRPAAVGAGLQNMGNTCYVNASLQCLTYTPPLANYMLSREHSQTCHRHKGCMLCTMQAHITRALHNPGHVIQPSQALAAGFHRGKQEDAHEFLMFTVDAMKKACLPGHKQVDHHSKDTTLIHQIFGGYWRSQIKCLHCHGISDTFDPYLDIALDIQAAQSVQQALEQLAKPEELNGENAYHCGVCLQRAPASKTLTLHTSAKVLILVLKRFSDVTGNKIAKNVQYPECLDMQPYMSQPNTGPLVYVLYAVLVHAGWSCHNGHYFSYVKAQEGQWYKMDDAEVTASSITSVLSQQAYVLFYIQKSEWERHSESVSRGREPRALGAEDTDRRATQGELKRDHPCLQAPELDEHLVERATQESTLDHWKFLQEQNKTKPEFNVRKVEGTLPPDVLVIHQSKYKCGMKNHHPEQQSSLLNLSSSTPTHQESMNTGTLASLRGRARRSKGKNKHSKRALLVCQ
With `CN1CCCCC[C@@H]2[C@@H]1C[C@@H](Cc1ccccc1)N2C(=O)c1cc(C2CC2)[nH]n1` the inhibition was 14.4% (inactive).
With `Cc1ccc(NCc2cc3c(C)nn(-c4ccccc4)c3[nH]c2=O)cc1C` the inhibition was -32.1% (inactive).
In the case of `Cc1cccc(NC(=O)c2csc(-c3cn(C)c4ncccc34)n2)c1`, the inhibition is reported as 2.63% (inactive).
With `Cc1cccc(NC(=O)Cn2c(C)ccc(NC(=O)Nc3cccc(C)c3)c2=O)c1` the inhibition was 14% (inactive).
For `Clc1ccccc1SCc1nc2ccccc2[nH]1`, the inhibition was 6.98% (inactive).
With `CC(C)Cc1nc2sc3c(NCc4ccco4)ncnc3c2c2c1CCC2` the inhibition was 43.3% (active).
In the case of `Cc1ccc(CNC(=O)CCCn2c(=O)c3sccc3n(CC(=O)OCc3ccccc3)c2=O)cc1`, the inhibition is reported as 47.4% (active).
For `CCOc1ccc(-c2noc(-c3nn(-c4cccc(OC)c4)ccc3=O)n2)cc1`, the inhibition was 72.3% (active).
With `CNS(=O)(=O)c1ccc(CNC(=O)c2cc(-c3ccc(C)cc3)no2)cc1` the inhibition was 65% (active).
For `CCOc1ccccc1NC(=O)COc1cccc2c1OC(C)(C)C2`, the inhibition was 8.61% (inactive).
In the case of `CC(=O)N1CCCCCC1C1CCN(c2ncccc2C#N)CC1` (stereo not given), the inhibition is reported as -19% (inactive).
With `Cc1nn(-c2ccccc2)c(C)c1S(=O)(=O)N1CCN(c2ccccn2)CC1` the inhibition was -17.2% (inactive).
In the case of `Cc1nc(Nc2ncccn2)cc(C2CCCN2S(C)(=O)=O)n1` (stereo not given), the inhibition is reported as 0.142% (inactive).
For `Cc1cc2nc(N3CCOCC3)n(CC(=O)Nc3ccccc3F)c(=O)c2n1C`, the inhibition was 36% (active).
In the case of `CCCCOc1ccc(-c2nnc(-c3ccccc3Br)s2)cc1`, the inhibition is reported as 4.93% (inactive).
In the case of `O=C(c1cc2ccccc2[nH]1)N1CCCC2(COCCN(c3cccnc3)C2)C1` (stereo not given), the inhibition is reported as 16.4% (inactive).
`COc1ccccc1CNC(=O)c1ccc(-n2nc(C)c3c2CCCC3=O)cc1` was tested, and the inhibition was -3.98% (inactive).
In the case of `CCN(CC)c1nc2ccccc2nc1C(=O)Nc1ccc(N2CCOCC2)cc1`, the inhibition is reported as -6.91% (inactive).
For `COc1ccc(NC(=O)c2cc(=O)[nH]c3ccccc23)cc1S(=O)(=O)N1CCOCC1`, the inhibition was -3.19% (inactive).
`CCC(=O)c1ccc(OCC(=O)Nc2ccc3nc(C)sc3c2)cc1` was tested, and the inhibition was 5.34% (inactive).
In the case of `CCc1nc(=O)c2ccccc2n1C1=CCN(Cc2cn(C)nc2C)CC1`, the inhibition is reported as 4.86% (inactive).
In the case of `Cc1ccc(Cn2c(C(=O)O)c(CNC(C)CCc3ccccc3)c3ccccc32)cc1` (stereo not given), the inhibition is reported as -1.67% (inactive).
For `COc1ccc(NC(=O)CSc2cn(CC(=O)N3CCCC3)c3ccccc23)cc1`, the inhibition was 7.65% (inactive).
For `Cc1ccc(C(=O)N2CCCC(c3nnc(-c4ccccc4)o3)C2)cc1F` (stereo not given), the inhibition was -2.67% (inactive).
For `COc1ccc(S(=O)(=O)Nc2ccc(-c3ccc(OC)nn3)cc2)cc1`, the inhibition was 14.6% (inactive).
In the case of `COc1ccc2ncc(S(=O)(=O)c3ccccc3)c(N3CCOCC3)c2c1`, the inhibition is reported as -6.05% (inactive).
`CCN1CCN(C2=Nc3c(Cl)cc(Cl)c4cccc2c34)CC1` was tested, and the inhibition was -158% (inactive).
For `COc1ccc(C(=O)NCC(=O)Nc2nc3ccccc3[nH]2)c(C)c1`, the inhibition was 46.9% (active).
For `C/C=C(\Cl)C1=CC(=O)[C@]23C[C@H]2[C@@]2(C)CO[C@@]1(O)[C@@]3(O)O2`, the inhibition was 68.6% (active).
With `Cc1cc(C)n(Cc2c(C(=O)NCc3ccc(F)cc3)noc2C)n1` the inhibition was -5.62% (inactive).
In the case of `Cc1noc(C)c1CC(=O)N1CCN(c2ccccc2F)CC1`, the inhibition is reported as 20.5% (inactive).
With `CCC(C(=O)Nc1ccc(-c2cn3cccnc3n2)cc1)c1ccccc1` (stereo not given) the inhibition was 45.8% (active).
For `Cc1ccccc1CNC(=O)c1sc2ncnc(N3CCCC3)c2c1C`, the inhibition was -0.361% (inactive).
In the case of `O=C(c1cccnc1)N1CCC(c2cccc(Cc3ccccc3Cl)n2)CC1`, the inhibition is reported as -11.1% (inactive).
`Cc1ccc(CNC(=O)CC(c2ccccc2)c2ccccc2)cc1` was tested, and the inhibition was 24.3% (inactive).
`C=CCn1c(N2CCC(C(=O)NCC(C)O)CC2)nc2ccccc21` (stereo not given) was tested, and the inhibition was 9.39% (inactive).
In the case of `COc1c(O)c2c3c(c1O)C(=O)[C@@]1(O)C(=C3C(C)=CC2=O)O[C@@H](C)C1(C)C`, the inhibition is reported as 37.6% (active).
For `Cc1ccc(C)c(S(=O)(=O)N2CCC(c3nc(C(=O)N(C)C)c(C)o3)CC2)c1`, the inhibition was -7.71% (inactive).
For `COc1cccc(Cc2cncc(C(=O)N3CCNC(=O)C3)c2)c1`, the inhibition was 6.62% (inactive).
In the case of `O=C(O)c1ccc(-n2cc(-c3cnccn3)cn2)cc1`, the inhibition is reported as 1.05% (inactive).
`O=C1NCCCCC1NS(=O)(=O)c1ccc2c(c1)CCO2` (stereo not given) was tested, and the inhibition was 2.39% (inactive).
With `Cc1nc(CCN2CCN(Cc3ccccc3)CCC2=O)no1` the inhibition was 9.08% (inactive).
`O=C(COc1ccc2oc3c(c2c1)CCCC3)Nc1ccccn1` was tested, and the inhibition was 70.8% (active).
In the case of `NC(=O)c1ccccc1NC(=O)C1CN(c2nc3c(F)cccc3s2)C1`, the inhibition is reported as 31% (active).
For `COc1cc(NC(=O)c2noc3c2CCc2sccc2-3)cc(OC)c1`, the inhibition was 48.3% (active).
In the case of `Cc1cc(C)c(Cn2cccc2C2=NC(Cc3ccccc3)CO2)c(C)c1` (stereo not given), the inhibition is reported as 7.3% (inactive).
For `Cc1cccc(CNC(=O)C2CCCN(S(=O)(=O)Cc3ccc(F)cc3)C2)c1` (stereo not given), the inhibition was 56.7% (active).
`COC(=O)c1sc(-c2ccccc2)cc1NC(=O)c1ccc(C)cc1` was tested, and the inhibition was 8.72% (inactive).
In the case of `COc1ccc(-c2[nH]c3ccccc3c2SCCNC(=O)c2ccc(S(=O)(=O)N3CCOCC3)cc2)cc1`, the inhibition is reported as 56.7% (active).
In the case of `O=C(CC1C(=O)OCCN1Cc1ccccc1)Nc1cccc(F)c1` (stereo not given), the inhibition is reported as -10.1% (inactive).
`O=C(CCc1csc(NC(=O)c2ccc(=O)[nH]c2)n1)NCCc1c[nH]c2ccccc12` was tested, and the inhibition was 36.5% (active).
With `CC(=O)N[C@@]12CN(C)CC[C@@H]1[C@@H](c1ccccc1)N(CC(=O)Nc1ccc(F)cc1)C2` the inhibition was -2.8% (inactive).
In the case of `CCc1nc(SCC(=O)Nc2cc(Cl)ccc2Cl)c2oc3ccccc3c2n1`, the inhibition is reported as 20.6% (inactive).
`CC(=O)Nc1cccnc1-c1ccc(C(=O)Nc2ccc(C)c(C)c2)cc1` was tested, and the inhibition was 6.52% (inactive).
`CC(C)CCNC(=O)C1(C)Cn2c(cc3ccccc32)C(=O)N1Cc1ccccc1F` (stereo not given) was tested, and the inhibition was -0.678% (inactive).
`COc1ccc(-c2nc3c(c(=O)c4ccccc4n3C)c(=O)n2CCc2ccc(OC)c(OC)c2)cc1` was tested, and the inhibition was 7.74% (inactive).
With `Cc1noc(C)c1CC(=O)Nc1cccc(-c2nc3ccccc3[nH]2)c1` the inhibition was 0.008% (inactive).
`O=C(CN1CCN(c2ccccc2)CC1)c1ccccc1` was tested, and the inhibition was -12.9% (inactive).
In the case of `CN1CC(=O)N(C2CCCNC2)Cc2c(NC3CCc4ccccc43)ncnc21` (stereo not given), the inhibition is reported as 50.3% (active).
With `O=C(NCC1CC1)c1nc(-c2ccc3[nH]ccc3c2)no1` the inhibition was -9.5% (inactive).
`O=C(Cc1c(Cl)cccc1Cl)NCc1cccc(C(F)(F)F)c1` was tested, and the inhibition was 34.4% (active).
`O=S(Cc1cc(Sc2ccccc2)nc(-c2ccccn2)n1)c1ccc(Cl)cc1` (stereo not given) was tested, and the inhibition was -9.57% (inactive).
For `O=C(Cc1ccc(Cl)cc1)N1CCC2(CN(Cc3ccc(O)cc3)C2)C1`, the inhibition was -0.288% (inactive).
`COc1ccccc1OCCC(=O)Nc1cccc(S(=O)(=O)N(C)C)c1` was tested, and the inhibition was 9.63% (inactive).
In the case of `CC(=O)CSc1nnc(-c2ccccc2Br)o1`, the inhibition is reported as 2.6% (inactive).
`Cn1c(=O)c2c(ncn2CC(=O)OCc2cccc([N+](=O)[O-])c2)n(C)c1=O` was tested, and the inhibition was -12.3% (inactive).
For `CC(C)(C)C(=O)Cn1c(=O)n(Cc2ccco2)c(=O)c2ccccc21`, the inhibition was -6.03% (inactive).
With `O=c1[nH]c(-c2ccncc2)nc2c1CCN(Cc1cn[nH]c1-c1ccc(Cl)cc1)C2` the inhibition was -0.0464% (inactive).
For `Cc1nn(-c2cccc(F)c2)c2c1C(C(=O)c1cc3ccccc3o1)CC(=O)N2` (stereo not given), the inhibition was 2.88% (inactive).
With `Cc1oc(C2CCC2)nc1C(=O)NCCc1c[nH]c2ccccc12` the inhibition was 7.03% (inactive).
In the case of `COCCNC(=O)C(Cc1ccccc1)N1Cc2ccccc2C1=O` (stereo not given), the inhibition is reported as 4.85% (inactive).
For `CCOC(=O)c1cnn(-c2ncc(C(=O)OC)c(C(F)(F)F)n2)c1C(F)(F)F`, the inhibition was 3.18% (inactive).
With `O=C(CNC(c1ccccc1)c1ccccc1)Nc1ccc(F)cc1` the inhibition was 3.76% (inactive).
For `O=C(N[C@@H](C(=O)O)c1ccccc1)[C@@H](Cc1ccccc1)n1c(=O)[nH]c2ccccc2c1=O`, the inhibition was 9.14% (inactive).
For `CCCCn1c(=O)[nH]c2c(c1=O)CCC2`, the inhibition was 4.26% (inactive).
For `COc1ccc(C2C3=C(CC(c4ccc(Cl)cc4)CC3=O)Nc3ccccc3N2C(=O)c2ccc(Cl)c(Cl)c2)cc1` (stereo not given), the inhibition was -7.25% (inactive).
`CCS(=O)(=O)n1nc(NCc2ccccc2)nc1NCc1ccccc1` was tested, and the inhibition was 1.97% (inactive).
With `Cc1ccc(Cn2cc(C(=O)O)c(S(=O)(=O)N3CCOCC3)n2)cc1` the inhibition was -22.5% (inactive).
With `Cc1cc(NC2CCCCC2)n2ncc(-c3ccc(Cl)cc3)c2n1` the inhibition was -4.39% (inactive).
`O=C1C(O)=C(c2ccc(O)c(O)c2)C(=O)C(O)=C1c1ccccc1` was tested, and the inhibition was 57.3% (active).
In the case of `Cn1c(CCN2CCCC2)nc2cc(NC(=O)c3cccc([N+](=O)[O-])c3)ccc21`, the inhibition is reported as 16.8% (inactive).
With `Cc1oc(-c2ccccc2Cl)cc1C(=O)Nc1ccc(F)cc1` the inhibition was -7.25% (inactive).
For `O=C(COC(=O)CCc1nc2ccccc2c(=O)[nH]1)Nc1ccc(N2CCOCC2)cc1`, the inhibition was -1.46% (inactive).
For `O=C(NCc1ccc2c(c1)OCO2)C1=CCN(Cc2ccccc2)CC1`, the inhibition was -28.1% (inactive).
In the case of `Cc1cc(F)ccc1NC(=O)Cc1n[nH]c(Cc2ccccc2)n1`, the inhibition is reported as -9.74% (inactive).
In the case of `Cc1nn(-c2ccccc2)c2c1c(C)c(CCC(=O)N1CCN(c3ccc(F)cc3)CC1)c(=O)n2C`, the inhibition is reported as 5.08% (inactive).
In the case of `COc1ccc2c(Sc3ccccc3)c(C(=O)NCc3ccc4c(c3)OCO4)[nH]c2c1`, the inhibition is reported as -5.49% (inactive).
With `C\C=C(/C=C(C)/C=C(C)/C=C/C=C(\C)C(=O)[C@]12O[C@H]1[C@@](O)(CCO)NC2=O)C(=O)OC` the inhibition was -48.6% (inactive).
`O=C(CN1CC(=O)c2ccccc2S1(=O)=O)Nc1ccccc1` was tested, and the inhibition was -5.61% (inactive).
In the case of `COc1ccc(CCNC(=O)CCCn2c(=O)c3ccccc3n(CC(=O)OCc3ccccc3)c2=O)cc1OC`, the inhibition is reported as 40.5% (active).
